From PubChem
The sample as a whole holds a higher share of hits than the screen did.
TTR transcr act = increases transthyretin transcription. SH-SY5Y TTR promoter Gaussia luciferase, luminescence; 100% = recombinant luciferase protein wells. activation, % at 16.7 µM. 92,000 tested, 1.3% active;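 active = activation above the mean of all tested compounds plus 3 SD, cut at about 9.5% in these data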;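 also: cells exposed to compounds for one day before reading; 0% = median of all test compound wells on the plate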
HuH7 TTR inh = HuH7 TTR transcription inhibition, counter-screen; shares compounds with TTR transcr act; HuH7 TTR promoter-Gaussia luciferase reporter, luminescence; inhibition, % at 16.7 µM; 1,100 tested, 4% active; AID 1117279;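 active = average inhibition above the solvent-only control wells' mean plus 3 SD, cut at about 15% in these data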;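 also: 0% = cells with DMSO only and 100% = cells with inhibitor control FD; inhibitors lower well luminescence so higher value means more inhibition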
TTR act confirm = human TTR transcription activation, confirmation; activation, % at 16.7 µM; SHSY5Y TTR promoter Gaussia luciferase, luminescence; 100% = purified Lucia enzyme wells, no cells; AID 1117280; 1,100 tested, under 10 active; shares compounds with TTR transcr act;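 active = mean activation above a set limit taken from the earlier primary screen, cut at about 11% in these data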;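 also: 0% = DMSO-treated cells and 100% = recombinant Lucia luciferase without cells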
Numbers without * were called inactive.

SMILES	TTR transcr act	others
OCC1OC(Oc2c(Br)cc(Br)cc2Br)C(O)C(O)C1O (configuration not stated)	6
COc1ccc(NC(=O)CSc2nc3ccccc3c(=O)n2CCCN2CCOCC2)c(OC)c1	2
COc1ccc(C2CC(=O)C3=C(C2)Nc2ccccc2N(C(=O)CCC(=O)O)C3c2ccc(F)cc2)cc1 (configuration not stated)	102*	HuH7 TTR inh=-8;TTR act confirm=1
CN(CC(=O)Nc1ccc(F)cc1[N+](=O)[O-])Cc1ccccc1	1
N=C1C(=O)NC(=O)C1c1ccccc1 (configuration not stated)	5
CC(C)C[C@H]1CNC(=O)C(=O)N1C[C@H](C)NC(=O)Cc1ccccc1	15*	HuH7 TTR inh=0;TTR act confirm=0
C=C(C)[C@@H](O)COc1c2ccoc2cc2oc(=O)ccc12	10*	HuH7 TTR inh=-6;TTR act confirm=0
O=C(NCCc1ccccc1)c1cc(S(=O)(=O)N2CCCCC2)c[nH]1	15*	HuH7 TTR inh=-2;TTR act confirm=-1
CCC/C(=N\NC(=O)c1ccccc1C)c1ccccc1	10*	HuH7 TTR inh=4;TTR act confirm=-1
O=C(NCc1cccc(Cl)c1)NC(=O)c1csc([N+](=O)[O-])c1	12*	HuH7 TTR inh=-9;TTR act confirm=0
Nc1[nH]c2cc(C(F)(F)F)ccc2c1C(=O)NC1CCCCC1	1
COC(=O)[C@]12C[C@H](CC(=O)N3CCN(C(=O)C4CC4)CC3)C(=O)N(Cc3cccc4ccccc34)C1=C[C@H](C1CCCC1)O[C@@H]2C	-2
C[C@H](CO)N1C[C@H](C)[C@@H](CN(C)C(=O)NC2CCCCC2)Oc2c(NC(=O)Nc3ccc(C(F)(F)F)cc3)cccc2C1=O	-2
O=C(NC12CC3CC(CC(C3)C1)C2)c1ccccc1O	9.9*
CCc1cccc(C)c1NC(=O)c1ccc2c(c1)CCN2S(C)(=O)=O	-1
CC1=C(C(=O)Nc2cccc(C(=O)NC(C)c3ccccc3)c2)SCCO1 (configuration not stated)	11*	HuH7 TTR inh=-11;TTR act confirm=-1
CN(C)C=Nc1nonc1-c1ncn[nH]1	0
CC1=C(C(=O)N(C(C)C)C(C)C)CC(CC(=O)NC(c2ccccc2)c2ccccc2)C(=O)N1CCCN1CCCC1=O (configuration not stated)	3
CCOC(=O)[C@H]1[C@H]2COc3ccccc3[C@@H]2N2C(=O)c3ccc(Cl)cc3NC(=O)[C@@]12C	0
CCOC(=O)C1(C)NC(c2cccs2)C2C(=O)N(c3ccccc3)C(=O)C21 (configuration not stated)	1
CCOC(=O)[C@]12CCCC=C1N(CCC1=CCCCC1)C(=O)[C@H](CC(=O)NCC1CCCCC1)C2	-2
CCOC(=O)NC(CC(=O)O)c1ccc(OCC)cc1 (configuration not stated)	2
O=[N+]([O-])c1ccccc1C=NN1CCCCCC1	-1
Cc1ccccc1C(=O)N1CCN(S(=O)(=O)c2ccccc2)CC1	1
CC(C)(C)c1cc(C(=O)Nc2ccc(F)cc2)n(Cc2ccc(F)cc2)n1	-2
SMILES	TTR transcr act	others
CCCCCCCCN1C(=O)[C@@H](CC(=O)N2CCN(C(=O)c3ccco3)CC2)C[C@@]2(C(=O)OC)C1=C[C@H](C(C)C)O[C@@H]2C1CC1	-2
Cc1cccc(NS(=O)(=O)c2ccc3c(c2)CCC(=O)N3)c1	2
COc1cc(CC(=O)OCC(=O)NCc2ccco2)cc(OC)c1OC	0
COc1cc2oc(=O)cc(CN3CCN(c4ccccc4OC)CC3)c2cc1Cl	0
Cc1cc(C)cc(Oc2nc(-c3ccccc3)cc(C)c2S(C)(=O)=O)c1	3
O=C(CSCC(=O)Nc1cccc2ccccc12)Nc1cccc2ccccc12	-1
CC1CCN(c2c(NCC3CCC(C(=O)NCc4ccccc4)CC3)c(=O)c2=O)CC1 (configuration not stated)	-1
CCCCn1nnnc1C1(C)CCC(=O)N1CCOc1ccccc1 (configuration not stated)	1
CN(C)NC(=S)Nc1cccc(Cl)c1	1
CCN1C(=O)[C@H]2[C@H]3CN=C(SCC(=O)c4ccccc4)N3[C@@](C)(C(=O)OC)[C@H]2C1=O	13*	HuH7 TTR inh=-3;TTR act confirm=0
CCOC(=O)CN(C(=O)COc1nc(C)cc(C)c1C#N)c1ccc(F)cc1	-1
CCCCOC(=O)CCN1C(=O)/C(=C/c2ccccc2)SC1=S	1
CCOC(=O)[C@H]1[C@H]2COc3ccc(Cl)cc3[C@@H]2N2C(=O)c3ccc(C)cc3NC(=O)[C@@]12C	13*	HuH7 TTR inh=-10;TTR act confirm=-1
CCOC(=O)c1ccc(N(CCC2CO2)S(=O)(=O)c2ccc(C)cc2)cc1 (configuration not stated)	1
CCCCc1ccc(S(=O)(=O)NC(=O)C2(C)CCN2C(=O)CCc2cccs2)cc1 (configuration not stated)	-2
C[C@H]1C(c2ccccc2F)O[C@]2(C[C@H](O)c3c(ccc4ccccc34)O2)C[C@@H]1O (some centres not stated)	0
CCOc1cc2[nH]c(=S)n(CCCCC(=O)NCc3ccco3)c(=O)c2cc1OCC	1
CSc1ncnc2c1ncn2CCCN1CCN(C(=O)C2CC2)CC1	0
CC(C)=CCOc1c2ccoc2c(OCC=C(C)C)c2oc(=O)ccc12	1
COc1ccc(/C=C/C(=O)N/C(=C\c2ccco2)C(=O)NCCc2nc3ccccc3[nH]2)cc1	12*	HuH7 TTR inh=4;TTR act confirm=-1
